Marburg entry inh = Marburg virus entry inhibition; Marburg virus pseudotyped entry inhibition, cell reporter; Potency, µM (doses to about 37.8 µM), without a hit: top-dose activity change, negative = inhibition, usual class: inhibitors; actives 1.8% (n = 300,000); calls by dose curve; tested in HEK293 cells; note: potency is the fitted concentration of half-maximal effect
VACV mCherry inh = inhibitors of vaccinia virus infection (mCherry reporter signal); Vaccinia virus mCherry reporter infection, fluorescence; Potency, µM (titrated, usually from 36.5 µM), for inactives: at the highest dose activity change, negative = inhibition, usual class: inhibitors; actives 0.63% (n = 310,000); AID 720579; calls by dose curve; tested in A549 cells; note: potency is the fitted concentration of half-maximal effect; nearly all actives have a fitted effect of over 35% in size
FMDV antiviral = antivirals against foot and mouth disease virus. FMDV antiviral cell-based qHTS. Potency, µM (series often up to 57.9 µM), without a hit: at the top dose activity change, negative = inhibition, actives largely listed as inhibitors. actives 1.2% (n = 410,000); calls by dose curve; tested in HEK293T cells; note: read-out not given here; potency is the fitted concentration of half-maximal effect; nearly all actives have a fitted effect of over 45% in size
HCMV antiviral = inhibitors of human cytomegalovirus; AID 1259415; HFF cells, HCMV-luciferase reporter, 72 h; stronger effect = lower value; activity change, negative = inhibition, % at 57.5 µM; actives 4.5% (n = 410,000); in the data active = activity change below about -60%; inconclusive = no clear call, values can overlap the other calls; inactive = above about -39%
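Cell-based, HFFs, 1000 cells/well, 16 h 37C; cpds in DMSO + HCMV-luc, MOI 1 PFU/cell; 72 h 37C; OneGlo luminescence after 5 min RT; norm. to buffer vs Salinomycin 10uM.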
LASV entry inh = Lassa virus entry inhibition | actives 1.2% (n = 300,000) | Lassa virus pseudotype entry inhibition, cell reporter | Potency, µM (top dose mostly 37.9 µM), inactives show top-dose activity change, negative = inhibition, actives largely listed as inhibitors; calls by dose curve; tested in HEK293 cells; note: potency is the fitted concentration of half-maximal effect; nearly all actives have a fitted effect of over 50% in size
Vaccinia Venus = vaccinia inhibition (Venus reporter) | AID 720580 | Potency, µM (highest dose often 36.5 µM), for inactives: top-dose activity change, negative = inhibition, actives largely listed as inhibitors | actives 0.46% (n = 330,000) | Vaccinia virus Venus reporter expression, fluorescence; calls by dose curve; tested in A549 cells; note: potency is the fitted concentration of half-maximal effect; nearly all actives have a fitted effect of over 30% in size
Starred values were filed as active, the others as inactive; i = inactive; ? = inconclusive; . = no result shown; [ ] = dose if it differs, or a comment. Sampled rows, rich in hits. Any-hit rate of the full collection: about 6.5%. % is set by controls: 0 for no effect and ±100 for the full control effect.

SMILES	Marburg entry inh	VACV mCherry inh	FMDV antiviral	HCMV antiviral	LASV entry inh	Vaccinia Venus
COc1ccc(OC)c(CNC(=O)c2ccc(N3Cc4ccccc4Oc4ncccc43)s2)c1	.	-6%	-18%	-3	6%[46.1 µM]	0%
COc1ccc(-c2cn3nc(N4CCCC(C(=O)NCc5ccccc5OC)C4)sc3n2)cc1 (stereo not given)	.	-17%	30%	0	9%[46.1 µM]	-20%
OCC1=CC[N+]2(Cc3ccccc3)CCC(O)[C@@H]12 (stereo not given in full)	.	.	-16%	.	.	.
CCCSC1=C(C#N)[C@H](c2ccc(OC)cc2)C2=C(CC(C)(C)CC2=O)N1	-10%	.	.	.	.	.
COc1ccccc1CN(Cc1nc2ccccc2c(=O)[nH]1)S(=O)(=O)c1ccc(C)cc1	8%	-27%	.	-99*	2%	-7%
C=CCOC(=O)C1=C(C)Nc2ncnn2C1c1cccs1 (stereo not given)	-21%	.	-17%	14	-2%	.
CCSc1nnc(NC(=O)C(C)(C(F)(F)F)C(F)(F)F)s1	?	.	-21%	-66*	-4%	.
O=C(Nc1nnc(-c2cccs2)o1)c1ccc(S(=O)(=O)N2CCOCC2)cc1	?	?	-14%	-84*	-8%	?
COc1ccc2cc3cc(C(=O)NCc4ccc5c(c4)OCO5)oc3nc2c1	?	-21%	2%	-23	0.82µM*	-12%
COC[C@@H](O)[C@H]1OCc2cccc(OC)c2[C@H]1C=Cc1ccccc1	8%[14.2 µM]	.	.	.	.	.
COc1ccc(-c2ccc(/C=C3/C(=N)N4C(C)=CSC4=NC3=O)o2)c([N+](=O)[O-])c1	-3%	-10%	40µM*	9	0%	54%
CN(C(=S)NC(=O)/C=C/c1ccc(F)cc1)C1CCCCC1	1%	i	7%	-76*	-1%	-12%
O=C1C(=O)c2ccccc2C(O)=C1CCCCl	.	.	28µM*	.	.	.
CN(C)CC(=O)N1[C@H](C(=O)Nc2nccs2)[C@@H](CO)[C@@H]2Cn3c(ccc(C4=CCCCC4)c3=O)[C@@H]21	.	.	.	-6	.	.
CC(=O)c1cccc(N=c2scc(-c3ccc(S(=O)(=O)N4CCOCC4)cc3)n2CCO)c1	?	?	20µM*	-98*	?	?
COc1ccc(-c2noc(CSc3nnc(C)n3-c3ccc(C)cc3)n2)cc1	-4%[46.1 µM]	-10%[7.34 µM]	-22%	-23	?	-10%[7.34 µM]
CCC1CCc2c(sc(NC(=O)C3c4ccccc4Oc4ccccc43)c2C(=O)OC)C1 (stereo not given)	?	-21%	-10%	-20	-10%[46.1 µM]	-20%
O=C(CN1C(=O)CCC1=O)c1ccc(-c2ccccc2)cc1	?	i	22%	-28	?	-10%
Cc1cc(C)n2c(Nc3ccc4c(c3)OCCO4)c(-c3ccc(F)cc3)nc2n1	.	23%	21%	74	.	0%
CC1CCN(S(=O)(=O)c2ccc3nc(Nc4cccc(C(F)(F)F)c4)ccc3c2)CC1	.	-9%[7.34 µM]	-25%	-100*	-10%[46.1 µM]	-3%[7.34 µM]
C=CCCN1C(=O)NC(c2ccccc2)C(C(C)=O)=C1C (stereo not given)	29%[14.2 µM]	.	.	.	.	.
COc1ccc(C(=O)COC(=O)c2cc([N+](=O)[O-])ccc2N2CCOCC2)c(OC)c1	2.2µM*	-19%	-19%	18	-11%	-13%
O=C1CN(C(=O)c2ccc(Cl)c(S(=O)(=O)N3CCc4ccccc43)c2)c2ccccc2N1	3.5µM*	?	?	?	?	-13%
Cc1ccc(C)c(NC(=O)c2nc(S(C)(=O)=O)ncc2N(Cc2ccc(C(C)(C)C)cc2)Cc2ccco2)c1	?	-12%	-24%	14	-23%[46.1 µM]	-5%
CCc1c(C)sc(NC(=O)c2cc(-c3cc(OC)ccc3OC)on2)c1C#N	?	.	-10%	-68*	-14%	.
SMILES	Marburg entry inh	VACV mCherry inh	FMDV antiviral	HCMV antiviral	LASV entry inh	Vaccinia Venus
Cc1nc2nc(SCC(=O)NCCCN3CCCCCC3)nn2c(C)c1Cc1ccccc1	?	i	-11%	-65*	?	-2%
C=C1CCC2C(CC2(C)C)C(=O)CCC1O (stereo not given)	.	0%	30%	.	.	0%
CCCN1CNc2c(c(=O)[nH]c(=S)n2CCc2ccc(C)cc2C)C1	.	i	.	.	.	-12%
COc1ccc(CCn2c(=N)c(C(=O)NCC3CCCO3)cc3c(=O)n4ccccc4nc32)cc1 (stereo not given)	.	.	-25%	-112*	.	.
COc1cc2c(cc1NC(=O)CSc1nc3ccccc3[nH]1)oc1ccccc12	21µM*	?	-3%	?	?	-21%
O=C(Nc1cccc(S(=O)(=O)NC2=NCCC2)c1)c1cc(-c2ccco2)nc2ccccc12	-20%	i	27%	8	?	3%
CCOc1ccccc1NC(=O)CN1C(=O)CC(c2ccco2)Sc2ccccc21 (stereo not given)	?	-23%	-19%	-87*	.	-22%
Cc1cc2c(nc1C)CCCN2Cc1ccccn1	.	.	.	10	.	.
Cc1ccc2c(c1)C(C)(c1ccccc1)CC(C)(C)N2C(=O)c1ccc(F)cc1 (stereo not given)	.	-11%	?	?	21%[46.1 µM]	-14%
O=[N+]([O-])c1ccc(OCC(O)CN(C2CCCCC2)C2CCCCC2)cc1 (stereo not given)	?	i	?	-1	-14%	-19%
O=C1c2ccccc2NC(c2cc(Cl)cc(Cl)c2O)N1CCc1ccccn1 (stereo not given)	.	.	.	92	.	.
C[C@H](CO)N1C[C@H](C)[C@@H](CN(C)CC2CC2)Oc2c(NS(=O)(=O)c3ccc(F)cc3)cccc2C1=O	.	i	39%	22	.	-21%
N=c1c2c(-c3ccccc3)c(-c3ccccc3)n(Cc3ccccc3)c2ncn1CCCn1ccnc1	?	.	-26%	-74*	?	14µM*
Cc1ccc(C(C(=O)NCC2CCCO2)N(C(=O)c2snc(C(N)=O)c2N)c2ccc(F)cc2)o1 (stereo not given)	?	-10%	-14%	-75*	?	14%
CC1CC2(CCCC2)Nc2ccc(F)cc21 (stereo not given)	.	.	-12%	?	.	.
N#CC[n+]1cccc(Br)c1	.	37%	.	.	.	-3%
COc1ccc(OC)c(S(=O)(=O)Nc2ccc(Oc3ccccc3)cc2)c1	-23%	.	10%	-64*	-2%	.
O=C1C(=O)N(Cc2ccc(Cl)c(Cl)c2)c2ccccc21	.	.	-3%	.	.	.
COc1ccc(NC(=O)c2ccc3c(c2)S(=O)(=O)c2ccccc2C3=O)cc1	.	-12%	-17%	-63*	.	3%
COc1ccccc1/C=N/NC(=O)CNC(=O)c1ccc(S(=O)(=O)N2CCCC2)cc1	14%[46.1 µM]	-3%	-4%	-20	-1%[46.1 µM]	-12%
CC(C)C(=O)N1CCN(c2ccc(NC(=O)c3ccc4c(c3)OCCO4)cc2Cl)CC1	6.5µM*	.	11µM*	-80*	26µM*	.
Ic1ccc(Nc2nc(NCCN3CCOCC3)nc(N3CCCC3)n2)cc1	.	-24%	.	.	.	-20%
Cc1ccc(S(=O)(=O)N(C)CCN(C)c2nc(-c3cccs3)nc3ccccc23)cc1	.	-1%	.	.	.	-14%

Assay outcomes deposited in PubChem by National Center for Advancing Translational Sciences (NCATS).
